The values that follow come from PubChem BioAssay (NCI).

Some test systems named below: T-47D breast; BT-549 breast; MDA-MB-435 melanoma; SW-620 colon; MCF7 breast; HCT-116 colon; KM12 colon; HCC-2998 colon.
What all share (experiment): NCI-60 one-dose screen, 48 h (100 = growth as untreated, 0 = no growth, -100 = all killed)
Conditions in all cases: 10 µM unless noted

The structures appear in SMILES notation. This is part of a sample that, as a whole, favours compounds with a hit. Of some 83,000 tested, about 20% had one in any assay.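 The test compound was applied at a single concentration to cells in 96-well plates for 48 hours, and percent growth was recorded.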 Values without a mark were called inactive. Activity calls are given as the source filed them. The calls were made as follows: active = growth percent below 10; inactive = the rest.

Regarding `O=[N+]([O-])c1cc(-c2ccccc2)c(O)c([N+](=O)[O-])c1`, the growth with T-47D breast was 83.2%; in the assay with BT-549 breast it was 52.2%; in the assay on MDA-MB-435 melanoma, 85.5%; in the assay on SW-620 colon, 98.2%; with MCF7 breast, 77%; in the assay with HCT-116 colon it was 86.8%. For the same molecule, the growth with KM12 colon was 84.1%.

As for `O=C(c1ccccc1)c1cc2ccccc2oc1=O`, the growth with T-47D breast is 85.5%; in the assay on BT-549 breast, 89.8%; in the assay on MDA-MB-435 melanoma it was 109%; in the assay on SW-620 colon, 113%; with HCT-116 colon it was 99.4%; in the assay on HCC-2998 colon it was 118%. In addition, the growth in the assay on KM12 colon was 92.3%.

With `Cn1ccc(=Nc2ccc(NC(=O)c3ccc(N=c4ccn(C)c5ccc([N+](=O)[O-])cc45)cc3)cc2)cc1`, the growth was 54.9% in the assay on T-47D breast; 56.1% in the assay on BT-549 breast; 83.4% in the assay with MDA-MB-435 melanoma; 70.8% with SW-620 colon; 55.6% with MCF7 breast; 32.6% in the assay on HCT-116 colon. In the assay with KM12 colon, the growth was 57.8%.

For `COC(=O)Nc1nc2ccc(C3(c4ccc(F)cc4)OCCO3)cc2[nH]1`, the growth was 47.1% in the assay on T-47D breast; 47.5% with BT-549 breast; -53.3% (active) in the assay with MDA-MB-435 melanoma; 30.7% in the assay on SW-620 colon; 25.2% in the assay on HCT-116 colon; 16.7% with HCC-2998 colon. In addition, the growth in the assay with KM12 colon was 25.6%.

`NC1=C(Br)C(=O)c2ncccc2C1=O`: the growth was 15.3% in the assay with T-47D breast; -81.2% (active) in the assay with BT-549 breast; -96.2% (active) in the assay on MDA-MB-435 melanoma; -88.4% (active) in the assay on SW-620 colon; -57.2% (active) with MCF7 breast; -46.4% (active) in the assay with HCT-116 colon. Also, the growth with KM12 colon was 24.5%.

Turning to `O=C(CBr)c1ccc(OC(=O)c2ccccc2)cc1`, the growth was 95.7% with T-47D breast; 105% with BT-549 breast; 106% with MDA-MB-435 melanoma; 88.4% in the assay with SW-620 colon; 92.5% in the assay on MCF7 breast; 75.6% in the assay with HCT-116 colon. Also, the growth in the assay on KM12 colon was 106%.

In the case of `CCCCCCCCCCCC[N+]1(CCCCCCCCCCCC)CCCC(C)C1` (configuration not stated), the growth in the assay with T-47D breast is -78.6% (active); in the assay with BT-549 breast, -72.2% (active); with MDA-MB-435 melanoma it was -58.7% (active); in the assay with SW-620 colon it was -65.4% (active); in the assay on MCF7 breast, -88.9% (active); in the assay with HCT-116 colon, -97.2% (active). The growth with KM12 colon was -96.3% (active).

As for `COc1cc(OC)c(/C=C/c2c3ccccc3cc[n+]2C)c(OC)c1`, the growth with T-47D breast is 13%; in the assay with BT-549 breast, 17.8%; with MDA-MB-435 melanoma it was 2.01% (active); with SW-620 colon, 28.2%; with HCT-116 colon, 18.5%; with HCC-2998 colon, 21.8%. Also, the growth with KM12 colon is 6.03% (active).

As for `CCCCCCCCCCCC[n+]1ccc2ccccc2c1`, the growth was 5.61% (active) in the assay on T-47D breast; -73.4% (active) in the assay on BT-549 breast; -69.6% (active) with MDA-MB-435 melanoma; -30% (active) with SW-620 colon; -74.7% (active) in the assay with HCT-116 colon; -84.7% (active) in the assay on HCC-2998 colon. In the assay with KM12 colon, the growth is -89.2% (active).

As for `Cc1cc2cccnc2c2ncccc12`, the growth in the assay with T-47D breast was 2.22% (active); in the assay on BT-549 breast it was 36%; in the assay on MDA-MB-435 melanoma it was 35.9%; in the assay with SW-620 colon, 31.6%; in the assay with MCF7 breast, 3.96% (active); with HCT-116 colon, 14%. Further, the growth with KM12 colon is 28.5%.

Regarding `O=C(Cc1ccccc1)C(F)(F)F`, the growth was 95.4% in the assay on T-47D breast; 97.5% in the assay on BT-549 breast; 104% with MDA-MB-435 melanoma; 108% in the assay with SW-620 colon; 95.5% with HCT-116 colon; 108% in the assay on HCC-2998 colon. For the same molecule, in the assay with KM12 colon, the growth was 103%.

As for `CCCCCC/C=C1\CCC(CN2CCCC2)C1=O` (configuration not stated), the growth in the assay on T-47D breast was 77.7%; in the assay on BT-549 breast, 104%; in the assay on MDA-MB-435 melanoma it was 109%; with SW-620 colon, 97.9%; in the assay on MCF7 breast, 7.97% (active); in the assay on HCT-116 colon, 84.5%. In the assay on KM12 colon, the growth is 75.4%.

As to `COc1cc(-c2ccc(-[n+]3nc(-c4ccc([N+](=O)[O-])cc4)nn3-c3ccc([N+](=O)[O-])cc3)c(OC)c2)ccc1-[n+]1nc(-c2ccc([N+](=O)[O-])cc2)nn1-c1ccc([N+](=O)[O-])cc1`, the growth with T-47D breast is -34.2% (active); in the assay on BT-549 breast, 26.9%; with MDA-MB-435 melanoma it was -58.4% (active); in the assay on SW-620 colon it was 2.63% (active); in the assay with MCF7 breast, -65% (active); in the assay on HCT-116 colon, 6.85% (active). Also, in the assay on KM12 colon, the growth is 25.4%.

With `CCCCCCCCCCCC[n+]1ccc(CCCCCCCCC)cc1`, the growth in the assay with T-47D breast is -62.3% (active); in the assay on BT-549 breast, -27.3% (active); with MDA-MB-435 melanoma it was -85.5% (active); in the assay on SW-620 colon, -67% (active); in the assay with HCT-116 colon, -91% (active); with HCC-2998 colon it was -79.5% (active). The growth with KM12 colon was -74.4% (active).

Take `CCCCCCC1N=C(N)N=C(N)N1c1cccc(Cl)c1` (configuration not stated): the growth with T-47D breast is 51.8%; in the assay on BT-549 breast, 25.2%; with MDA-MB-435 melanoma it was 24.1%; with SW-620 colon, 27%; with MCF7 breast, 22.4%; in the assay on HCT-116 colon, 16.6%. The growth in the assay with KM12 colon is 18.6%.

As to `Cc1cccc2c(N)c3ccccc3nc12`, the growth was -2.75% (active) with T-47D breast; 14% in the assay with BT-549 breast; -12.1% (active) in the assay with MDA-MB-435 melanoma; 0.0537% (active) in the assay with SW-620 colon; 0.783% (active) with HCT-116 colon; 2.09% (active) in the assay on HCC-2998 colon. The growth in the assay with KM12 colon was 9.35% (active).

`Cc1ccc(N2C(=O)C=CC2=O)cc1`: the growth in the assay with T-47D breast is 112%; in the assay on BT-549 breast it was 105%; in the assay on MDA-MB-435 melanoma, 117%; in the assay with SW-620 colon it was -11.5% (active); in the assay with HCT-116 colon it was 101%; with HCC-2998 colon, 94.3%. For the same molecule, the growth in the assay on KM12 colon was 108%.

`Cc1cc(Br)c2nsnc2c1[N+](=O)[O-]`: the growth with T-47D breast was 25.1%; in the assay on BT-549 breast, 45%; in the assay with MDA-MB-435 melanoma, 21.1%; in the assay on SW-620 colon it was 33.6%; with MCF7 breast it was 10.1%; with HCT-116 colon, 26.3%. The growth in the assay on KM12 colon is 9.82% (active).

As for `CC(C)(C)c1ccc(O)c(-c2ccccc2)c1`, the growth was 109% in the assay with T-47D breast; 131% in the assay with BT-549 breast; 124% with MDA-MB-435 melanoma; 98.9% in the assay with SW-620 colon; 102% with HCT-116 colon; 103% with HCC-2998 colon. Besides, the growth in the assay on KM12 colon is 104%.

As to `Cc1cc(C)c([I+]c2c(C)cc(C)cc2C)c(C)c1`, the growth was 0.613% (active) with T-47D breast; -86.4% (active) in the assay on BT-549 breast; -81.2% (active) with MDA-MB-435 melanoma; -40.1% (active) in the assay on SW-620 colon; -87.1% (active) with HCT-116 colon; -85.5% (active) in the assay with HCC-2998 colon. The growth with KM12 colon is -75.9% (active).

As for `CC(/C=N/NC(N)=S)Cc1ccc(C(C)C)cc1` (configuration not stated), the growth was 16.6% with T-47D breast; 64.1% with BT-549 breast; 49.2% in the assay on MDA-MB-435 melanoma; 63.5% in the assay with SW-620 colon; 49.9% in the assay with MCF7 breast; 51.4% in the assay on HCT-116 colon. The growth in the assay on KM12 colon was 89.5%.

Turning to `Cc1nc(Sc2nc3ccc([N+](=O)[O-])cc3s2)sc1C`, the growth with T-47D breast is 27%; in the assay with BT-549 breast, -10.4% (active); in the assay on MDA-MB-435 melanoma it was 29.6%; with SW-620 colon, 11.5%; in the assay on HCT-116 colon it was 2.1% (active); with HCC-2998 colon, 71.3%. For the same molecule, the growth with KM12 colon was 36.6%.

As to `N#Cc1c2ccccc2nc2ccccc12`, the growth is 101% in the assay with T-47D breast; 114% in the assay with BT-549 breast; 103% with MDA-MB-435 melanoma; 98.4% in the assay on SW-620 colon; 101% with MCF7 breast; 105% with HCT-116 colon. In the assay on KM12 colon, the growth was 108%.

As for `CN(C)CCSC1=Nc2ccc(Cl)cc2C(c2ccccc2Cl)N(C)C1` (configuration not stated), the growth with T-47D breast is 57.9%; in the assay with BT-549 breast, 76.4%; in the assay with MDA-MB-435 melanoma, 62.2%; in the assay with SW-620 colon, 87.4%; in the assay on HCT-116 colon, 65.1%; in the assay on HCC-2998 colon it was 81%. Moreover, in the assay with KM12 colon, the growth is 61.6%.

Turning to `CCOC(=O)c1[nH]c(C#N)c(C(=O)OCC)c1C`, the growth in the assay with T-47D breast was 96.6%; in the assay with BT-549 breast, 109%; with MDA-MB-435 melanoma, 94.4%; in the assay with SW-620 colon, 103%; with HCT-116 colon, 103%; in the assay on HCC-2998 colon, 103%. Further, in the assay on KM12 colon, the growth was 107%.

As for `CCCc1cc(=O)oc2c3c(c4c(c12)OC(C)(C)CC4)OC(C)[C@H](C)[C@@H]3O` (some centres not stated), the growth in the assay on T-47D breast is 67.9%; in the assay on BT-549 breast it was 108%; in the assay with MDA-MB-435 melanoma, 112%; with SW-620 colon, 84.3%; in the assay on MCF7 breast it was 70%; in the assay with HCC-2998 colon, 116%. Also, the growth in the assay on KM12 colon was 97.8%.
